In PubChem BioAssay:
Activity calls are given as the source filed them. Rule as the data show it: active = fold change permeability below about 0.7 or above about 1.3; inactive = in between.

assay: modulators of brain endothelial barrier permeability, primary screen, cell-based, FITC-avidin fluorescence, HTS (AID 1963498); conditions: actives lie on both sides; also: test concentration not given here

Fold change permeability, active:
c1ccc2c(c1)CCCC2C1=NCCN1 (centres undefined) 0.7
CC(CN(C)C)CN1c2ccccc2CCc2ccccc21 (centres undefined) 1.4
CN1[C@@H](CC(=O)c2ccccc2)CCC[C@H]1C[C@H](O)c1ccccc1 1.3
CCN(CC)CC#CCOC(=O)C(O)(c1ccccc1)C1CCCCC1 (centres undefined) 1.3
Cc1cc(NC2CCCCC2)nc(-n2nc(C)cc2C)n1 1.3
CN1CCN(C2=Nc3ccccc3Oc3ccc(Cl)cc32)CC1 1.3
Cc1cc(CN)cc(C)c1NC(=O)c1ccc(-c2cc(Cl)ccc2Cl)o1 1.5
N#Cc1c(N2CCCC2)nc(N)c2c(N)nc(N3CCCC3)cc12 1.8
CSc1ccc2c(c1)N(CCC1CCCCN1C)c1ccccc1S2 (centres undefined) 1.4
O=C1Nc2ccc(I)cc2/C1=C/c1cc(Br)c(O)c(Br)c1 0.7
CCCCNc1ccc(C(=O)OCCN(C)C)cc1 1.8
CC(C)=CCc1cc2c(cc1O)oc(=O)c1c3ccc(O)cc3oc21 1.4
COc1ccccc1N1CCN(CCCNc2c(C)c(=O)n(C)c(=O)n2C)CC1 1.5
CC(C)N1CCN(S(=O)(=O)c2ccc(NC(=O)c3ccc(C(F)(F)F)cc3[N+](=O)[O-])cc2)CC1 1.4
CN1C2CCCC1CC(NC(=O)c1nn(C)c3ccccc13)C2 (centres undefined) 1.4
CC(C)Cc1ccc(C(C)C(=O)O)cc1 (centres undefined) 2

Fold change permeability, inactive:
Cc1ccc(/C(=C\CN2CCCC2)c2ccccn2)cc1 0.8
CCCCCCCC/C=C\CCCCCCCC(=O)NCCO 1.2
COc1ccccc1N1CCN(CCN(C(=O)c2ccc(F)cc2)c2ccccn2)CC1 0.8
O=C(Nc1cc(C(F)(F)F)cc(C(F)(F)F)c1)Nc1c(Br)cc(Br)cc1-c1nn[nH]n1 0.9
CN(C)[C@@H]1C(=O)C(C(N)=O)=C(O)[C@@]2(O)C(=O)C3=C(O)c4c(O)ccc(Cl)c4[C@@H](O)[C@H]3C[C@@H]12 1
OC[C@H]1NC[C@H](O)[C@@H](O)[C@@H]1O 1.1
CC(=O)O[C@H]1C[C@@]2(C)[C@@H](C[C@@H](O)[C@H]3[C@@]4(C)CC[C@@H](O)[C@@H](C)[C@@H]4CC[C@@]32C)/C1=C(\CCC=C(C)C)C(=O)O 1
NCCSSCCN 0.9
Fc1ccc([C@@H]2CCNC[C@H]2COc2ccc3c(c2)OCO3)cc1 1.2
COC(=O)C(N)Cc1ccc(Cl)cc1 (centres undefined) 1.1
Nc1ncnc2c1ncn2[C@@H]1O[C@H](CO)[C@@H](O)[C@H]1O 1
Cc1cccc(-c2[nH]c(Cc3cccc(C(N)=O)c3)nc2-c2ccc3nccnc3c2)n1 0.9
C=Cc1c(C)c2cc3[nH]c(cc4nc(cc5nc(cc1[nH]2)C(C)=C5CCC(=O)O)C(CCC(=O)O)=C4C)c(C)c3C=C 1
Cn1c(=O)c2[nH]c(-c3ccccc3)nc2n(C)c1=O 1.1
O=[N+]([O-])c1ccc(CSc2ncnc3c2ncn3[C@@H]2O[C@H](CO)[C@@H](O)[C@H]2O)cc1 0.8
CN(C)CCC=C1c2ccccc2CCc2ccccc21 1.1
CCOC(=O)COc1ccc2c(c1)C[C@@H](NC[C@H](O)c1cccc(Cl)c1)CC2 1.1
O=c1[nH]cc(F)c(=O)[nH]1 0.8
CCCCC1C(=O)N(c2ccccc2)N(c2ccccc2)C1=O 0.9
CCN(CC)CCNC(=O)c1ccc(NC(C)=O)cc1 1.1
COc1cccc(NC(=O)/C=C/c2ccc(Cl)cc2)c1 1.1
Cc1cn([C@H]2C=C[C@@H](CO)O2)c(=O)[nH]c1=O 1.2
Cc1cccc(C#Cc2ccccc2)n1 0.9
